The text below walks through data of PubChem BioAssay (Tox21).

Where “and” joins values, the source holds several entries; their conditions need not be identical. Equal entries are not always repeated. Results filed as inconclusive are left out. Calls of active or inactive are those of the source. Unless noted, the call rests on the fitted dose curve; in most records, active means well fitted curve in the direction sought with a large enough effect in the repeat runs; inconclusive means weak or mixed curves; inactive means no such curve, though single readings can be large; an effect the other way counts as inactive or inconclusive.

Assay [1] in a line: Caspase-3/7 induction in HepG2 cells by small molecules, qHTS assay (AID 1346978). Further: nearly all actives have a fitted effect of over 15% in size. In a few lines:
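Wild-type HepG2 cells, 2,000/well, settled 5 hr at 37 C and 5% CO2, then compound-treated for 17 hr; caspase-3/7 activity read by luminescent Caspase-Glo 3/7 after 30 min at room temperature.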
A general note: Quantitative high-throughput screening tests each substance at several concentrations.

Assay [2] in a line: Caspase-3/7 induction in CHO-K1 cells by small molecules, qHTS assay (AID 1346980). Further: nearly all actives have a fitted effect of over 15% in size. The gist of the method:
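Wild-type CHO-K1 cells exposed to compounds for 17hr at 37 C, 5% CO2. Caspase-3/7 activity then measured by Caspase-Glo 3/7 luminescence after 30min at room temperature.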

Assay [3] in a line: Caspase-3/7 induction in HepG2 cells by small molecules, qHTS cell viability counter screen (AID 1346981). Further: nearly all actives have a fitted effect of over 30% in size. Further: potency means the concentration at half of the fitted maximal effect. The gist of the method:
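Wild-type HepG2 cells, 2,000/well, settled 5 hr at 37 C, 5% CO2 before compound addition. Viability read by CellTiter-Fluor fluorescence, reagent added after 16 hr compound exposure, then 1 hr at 37C, in the same wells as the caspase read.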

Assay [4] addresses Acetylcholinesterase (Homo sapiens) (UniProt P22303). Kind of assay: Acetylcholinesterase (AChE) small molecule antagonists: enzyme-based qHTS assay (AID 1347397; calls by dose curve; further: nearly all actives have a fitted effect of over 55% in size). To be noted: Potency: AChE enzyme activity inhibition; outcome: AChE enzyme activity inhibition. In a few lines:
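Recombinant human AChE (50 mU/mL) preincubated with compound 30 min at room temperature; acetylthiocholine plus DTNB then added, and thiocholine formation read colorimetrically after 10 min at room temperature. DMSO served as vehicle control.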

Assay [5] has the same target. Description: Acetylcholinesterase (AChE) small molecule antagonists: fluorescence cell-based qHTS assay (AID 1347398; calls by dose curve; further: nearly all actives have a fitted effect of over 50% in size). The settings on record: Potency: AChE activity; outcome: AChE activity. The gist of the method: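 SH-SY5Y cells (2000/well), attached overnight, incubated with compound 30 min at 37 C. Acetylthiocholine plus Thiolite Green then added for 40 min at room temperature. Thiocholine fluorescence (Ex/Em 490/520 nm) reports cellular AChE activity.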

The target is the same in assay [6]. Description: Acetylcholinesterase (AChE) small molecule antagonists: enzyme-based qHTS assay with human liver microsomes (AID 1347399; calls by dose curve; further: nearly all actives have a fitted effect of over 60% in size). To be noted: Potency: qHTS inhibition; outcome: qHTS inhibition. In a few lines: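 Recombinant human AChE (50 mU/mL in the enzyme mix) and human liver microsomes (0.25 mg/mL final) were preincubated with compound and NADPH (0.25 mg/mL final) for 30 min at 37 C. Acetylthiocholine/DTNB was then added; thiocholine was read colorimetrically after 10 min at room temperature.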

In assay [7] the target is Cytochrome P450 2D6 (Homo sapiens) (UniProt P10635). Kind of assay: Cytochrome P450 Family 2 Subfamily D Member 6 (CYP2D6) small molecule antagonists: luciferase reporter qHTS assay (AID 1671196). Further: nearly all actives have a fitted effect of over 50% in size. Further: potency means the concentration at half of the fitted maximal effect. The gist of the method: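 Cell-free P450-Glo system: CYP2D6 with proluciferin substrate was pre-incubated with compound for 10 min, then reacted with NADPH regeneration for 1 h at room temperature. Luciferin product was detected after 20 min, and data were reported as relative luminescence units.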
Sequence of Cytochrome P450 2D6 (Homo sapiens) (P10635 whole entry, looked up): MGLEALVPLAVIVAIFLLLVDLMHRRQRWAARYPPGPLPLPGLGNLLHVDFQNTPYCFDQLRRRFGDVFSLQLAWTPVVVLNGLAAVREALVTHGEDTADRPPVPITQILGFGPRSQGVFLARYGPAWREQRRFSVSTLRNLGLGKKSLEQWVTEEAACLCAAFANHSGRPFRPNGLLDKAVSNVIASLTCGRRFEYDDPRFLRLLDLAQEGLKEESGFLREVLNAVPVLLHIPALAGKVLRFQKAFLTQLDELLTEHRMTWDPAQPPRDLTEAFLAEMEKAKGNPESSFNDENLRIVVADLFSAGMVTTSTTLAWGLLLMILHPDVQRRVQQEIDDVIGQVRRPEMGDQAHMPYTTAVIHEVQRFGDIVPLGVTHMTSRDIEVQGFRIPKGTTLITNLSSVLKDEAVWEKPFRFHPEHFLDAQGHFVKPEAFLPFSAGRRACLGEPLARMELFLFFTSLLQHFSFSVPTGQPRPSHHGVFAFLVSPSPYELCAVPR

In assay [8] the target is Cytochrome P450 2C19 (Homo sapiens) (UniProt P33261). Kind of assay: Cytochrome P450 Family 2 Subfamily C Member 19 (CYP2C19) small molecule antagonists: luciferase reporter qHTS assay (AID 1671197). Further: nearly all actives have a fitted effect of over 65% in size. Further: potency means the concentration at half of the fitted maximal effect. In a few lines:
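Quantitative high-throughput screen of the Tox21 library using CYP2C19 with proluciferin substrate. Reaction: NADPH regeneration, 37C, 1 h, after 10 min compound preincubation at room temperature. Readout: luminescence.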
(In a reporter assay the amount or activity of a reporter protein is the signal.)

The target in assay [9] is Cytochrome P450 2C9 (Homo sapiens) (UniProt P11712). Kind of assay: Cytochrome P450 Family 2 Subfamily C Member 9 (CYP2C9) small molecule antagonists: luciferase reporter qHTS assay (AID 1671198). Further: nearly all actives have a fitted effect of over 50% in size. Further: potency means the concentration at half of the fitted maximal effect. In a few lines: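 P450-Glo proluciferin substrate with CYP2C9 enzyme; 10 min RT preincubation, then NADPH regeneration 1 h at 37C; luciferin detection reagent 20 min RT, luminescence in relative luminescence units.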
Sequence of Cytochrome P450 2C9 (Homo sapiens) (P11712 whole entry, looked up): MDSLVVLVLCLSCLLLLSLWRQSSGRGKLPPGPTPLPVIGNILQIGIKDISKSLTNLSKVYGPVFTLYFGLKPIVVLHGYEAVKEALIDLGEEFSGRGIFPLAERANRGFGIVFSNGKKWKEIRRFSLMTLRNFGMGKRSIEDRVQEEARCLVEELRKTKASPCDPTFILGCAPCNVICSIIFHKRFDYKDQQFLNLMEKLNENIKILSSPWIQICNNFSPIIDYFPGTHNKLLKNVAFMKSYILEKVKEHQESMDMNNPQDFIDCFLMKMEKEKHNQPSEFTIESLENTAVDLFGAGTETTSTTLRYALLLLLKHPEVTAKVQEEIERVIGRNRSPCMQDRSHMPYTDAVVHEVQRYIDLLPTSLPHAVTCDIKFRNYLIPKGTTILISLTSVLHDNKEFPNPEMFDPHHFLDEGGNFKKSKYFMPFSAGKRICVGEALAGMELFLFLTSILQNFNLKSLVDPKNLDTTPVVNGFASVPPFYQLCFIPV

Assay [10] has as its target Cytochrome P450 1A2 (Homo sapiens) (UniProt P05177). Kind of assay: Cytochrome P450 Family 1 Subfamily A Member 2 (CYP1A2) small molecule antagonists: luciferase reporter qHTS assay (AID 1671199). Further: nearly all actives have a fitted effect of over 50% in size. Further: potency means the concentration at half of the fitted maximal effect. In a few lines: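 P450-Glo CYP1A2 enzyme–proluciferin substrate mix with compound 10 min at room temperature, then NADPH regeneration 1 h at room temperature. Luciferin detection reagent added, luminescence read after 20 min; furafylline positive control.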

For assay [11], the target named is Voltage-gated inwardly rectifying potassium channel KCNH2 (Homo sapiens) (UniProt Q12809). Description: Human Ether-a-go-go-Related Gene (hERG) channel small molecule antagonists: fluorescence cell-based qHTS assay (AID 1671200). Further: nearly all actives have a fitted effect of over 50% in size. Further: potency means the concentration at half of the fitted maximal effect. The gist of the method: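 Quantitative HTS in hERG-U2OS cells: thallium entry through the channel reports activity, read as continuous 480/540 nm fluorescence over 2 min after stimulus addition.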
Sequence of Voltage-gated inwardly rectifying potassium channel KCNH2 (Homo sapiens) (Q12809 whole entry, looked up): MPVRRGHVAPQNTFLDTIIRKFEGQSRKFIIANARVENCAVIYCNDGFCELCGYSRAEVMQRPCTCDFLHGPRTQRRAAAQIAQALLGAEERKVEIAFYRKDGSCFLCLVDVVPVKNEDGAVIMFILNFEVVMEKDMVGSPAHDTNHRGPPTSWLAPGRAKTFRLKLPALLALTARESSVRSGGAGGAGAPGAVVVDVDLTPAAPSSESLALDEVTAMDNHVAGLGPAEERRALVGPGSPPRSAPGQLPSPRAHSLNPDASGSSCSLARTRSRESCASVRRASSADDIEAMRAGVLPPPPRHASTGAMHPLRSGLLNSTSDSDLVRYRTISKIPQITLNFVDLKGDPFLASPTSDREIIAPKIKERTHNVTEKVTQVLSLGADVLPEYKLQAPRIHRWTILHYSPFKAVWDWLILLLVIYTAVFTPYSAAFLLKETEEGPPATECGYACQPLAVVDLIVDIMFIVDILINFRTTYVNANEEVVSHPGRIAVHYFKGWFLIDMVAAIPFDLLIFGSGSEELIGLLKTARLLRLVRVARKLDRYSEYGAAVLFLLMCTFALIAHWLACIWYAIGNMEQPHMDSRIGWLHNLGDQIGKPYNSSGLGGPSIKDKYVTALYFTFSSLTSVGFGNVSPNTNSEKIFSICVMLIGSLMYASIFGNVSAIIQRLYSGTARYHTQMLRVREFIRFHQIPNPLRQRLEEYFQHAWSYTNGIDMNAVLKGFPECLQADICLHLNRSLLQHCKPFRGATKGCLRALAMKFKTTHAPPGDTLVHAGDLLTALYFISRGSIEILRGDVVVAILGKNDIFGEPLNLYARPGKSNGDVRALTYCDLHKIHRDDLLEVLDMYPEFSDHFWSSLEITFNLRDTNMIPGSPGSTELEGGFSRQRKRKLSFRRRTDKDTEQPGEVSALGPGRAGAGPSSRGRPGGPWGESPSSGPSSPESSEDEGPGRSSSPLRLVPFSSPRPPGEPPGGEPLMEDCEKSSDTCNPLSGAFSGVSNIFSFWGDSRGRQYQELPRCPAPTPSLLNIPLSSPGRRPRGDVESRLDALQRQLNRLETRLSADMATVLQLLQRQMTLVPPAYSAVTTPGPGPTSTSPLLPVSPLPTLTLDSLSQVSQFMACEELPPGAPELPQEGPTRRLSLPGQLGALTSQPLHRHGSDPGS
A general note: Block of hERG is tested as a sign of cardiac risk.

Assay [12] addresses Cytochrome P450 3A4 (Homo sapiens) (UniProt P08684). Kind of assay: Cytochrome P450 Family 3 Subfamily A Member 4 (CYP3A4) small molecule antagonists: luciferase reporter qHTS assay (AID 1671201). Further: nearly all actives have a fitted effect of over 50% in size. Further: potency means the concentration at half of the fitted maximal effect. The gist of the method:
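Inhibition of CYP3A4 is measured as loss of light: the enzyme converts a proluciferin substrate to luciferin, detected luminescently. Reaction ran 1 h at room temperature with NADPH regeneration after a 10 min compound preincubation.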

Assay [13] in a line: Human pregnane X receptor (PXR) small molecule agonists, qHTS cell viability counter screen (AID 1346977). Further: nearly all actives have a fitted effect of over 50% in size. Further: potency means the concentration at half of the fitted maximal effect. In a few lines:
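Measures live-cell protease fluorescence (CellTiter-Fluor) in PXR-Luc HepG2 cells treated 24hr with compounds at 37C. Cells had 5hr to attach before pin transfer of DMSO solutions.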

Assay [14] addresses Nuclear receptor subfamily 1 group I member 2 (Homo sapiens) (UniProt O75469). Description: Human pregnane X receptor (PXR) small molecule agonists, qHTS assay (AID 1346982). Further: nearly all actives have a fitted effect of over 35% in size. Further: potency means the concentration at half of the fitted maximal effect. The gist of the method: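 PXR-Luc HepG2 reporter cells (CYP3A4-driven luciferase) in 5% charcoal-stripped FBS medium, plated 5 h before compound addition, then treated 24 h at 37C. Luciferase read by ONE-Glo luminescence after 30 min at room temperature.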

Assay [15] has as its target Acetylcholinesterase (Homo sapiens) (UniProt P22303). Description: Acetylcholinesterase (AChE) small molecule antagonists: colormetric cell-based qHTS assay (AID 1347395; calls by dose curve; further: nearly all actives have a fitted effect of over 30% in size). The gist of the method: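 Endogenous AChE of human neuroblastoma SH-SY5Y cells was measured with an Ellman-type DTNB/acetylthiocholine mix. Compound pretreatment lasted 30 min at 37 C; substrate reaction ran 90 min at 37 C.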

Assay [16] in a line: Caspase-3/7 induction in CHO-K1 cells by small molecules, qHTS cell viability counter screen (AID 1346979). Further: nearly all actives have a fitted effect of over 35% in size. Further: potency means the concentration at half of the fitted maximal effect. The gist of the method: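 In the same wells as the caspase read, viability of compound-treated wild-type CHO-K1 cells was assessed using CellTiter-Fluor, added after 16hr at 37C and measured by fluorescence following 1hr further incubation.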

Sequence of Nuclear receptor subfamily 1 group I member 2 (Homo sapiens) (O75469 whole entry, looked up): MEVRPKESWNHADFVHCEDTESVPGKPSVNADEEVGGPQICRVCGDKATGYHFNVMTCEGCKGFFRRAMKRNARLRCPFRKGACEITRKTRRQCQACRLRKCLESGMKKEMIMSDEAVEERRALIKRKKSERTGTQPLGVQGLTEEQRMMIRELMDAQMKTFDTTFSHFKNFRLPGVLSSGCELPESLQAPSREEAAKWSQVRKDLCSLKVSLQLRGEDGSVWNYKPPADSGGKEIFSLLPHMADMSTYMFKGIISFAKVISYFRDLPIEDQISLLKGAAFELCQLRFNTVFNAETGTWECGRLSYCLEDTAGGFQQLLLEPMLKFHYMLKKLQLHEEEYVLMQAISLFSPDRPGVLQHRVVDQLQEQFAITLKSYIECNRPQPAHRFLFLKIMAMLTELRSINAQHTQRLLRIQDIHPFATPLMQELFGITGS
Sequence of Acetylcholinesterase (Homo sapiens) (P22303 whole entry, looked up): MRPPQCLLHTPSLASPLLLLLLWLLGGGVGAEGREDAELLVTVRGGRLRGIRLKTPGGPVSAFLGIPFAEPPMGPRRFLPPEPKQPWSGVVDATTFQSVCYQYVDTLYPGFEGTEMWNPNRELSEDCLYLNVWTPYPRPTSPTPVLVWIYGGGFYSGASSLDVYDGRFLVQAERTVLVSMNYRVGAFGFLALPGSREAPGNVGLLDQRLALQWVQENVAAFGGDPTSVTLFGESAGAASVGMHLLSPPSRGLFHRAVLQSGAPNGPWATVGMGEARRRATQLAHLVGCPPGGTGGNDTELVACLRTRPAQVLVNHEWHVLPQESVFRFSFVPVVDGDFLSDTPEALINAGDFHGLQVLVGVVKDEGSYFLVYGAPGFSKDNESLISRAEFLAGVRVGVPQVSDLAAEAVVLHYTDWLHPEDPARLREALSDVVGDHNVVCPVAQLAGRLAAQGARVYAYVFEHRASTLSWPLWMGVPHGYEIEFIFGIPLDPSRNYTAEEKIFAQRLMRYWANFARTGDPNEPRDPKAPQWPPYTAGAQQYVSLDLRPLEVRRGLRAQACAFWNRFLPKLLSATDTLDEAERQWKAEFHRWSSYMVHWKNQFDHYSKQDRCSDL
Sequence of Cytochrome P450 1A2 (Homo sapiens) (P05177 whole entry, looked up): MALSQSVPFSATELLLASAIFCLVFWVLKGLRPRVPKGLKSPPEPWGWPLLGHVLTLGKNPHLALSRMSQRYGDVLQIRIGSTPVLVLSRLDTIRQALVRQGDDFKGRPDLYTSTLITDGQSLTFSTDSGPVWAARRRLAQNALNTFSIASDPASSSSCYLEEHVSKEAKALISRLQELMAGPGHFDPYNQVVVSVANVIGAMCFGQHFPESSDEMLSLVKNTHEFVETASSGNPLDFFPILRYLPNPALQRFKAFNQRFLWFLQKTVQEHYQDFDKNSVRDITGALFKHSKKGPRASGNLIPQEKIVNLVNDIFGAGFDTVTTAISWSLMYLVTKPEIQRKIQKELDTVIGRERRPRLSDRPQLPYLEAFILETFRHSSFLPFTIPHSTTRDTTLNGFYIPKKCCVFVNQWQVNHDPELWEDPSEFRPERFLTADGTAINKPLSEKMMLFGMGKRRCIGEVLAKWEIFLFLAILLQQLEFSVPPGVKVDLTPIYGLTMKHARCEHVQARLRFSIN
Sequence of Cytochrome P450 2C19 (Homo sapiens) (P33261 whole entry, looked up): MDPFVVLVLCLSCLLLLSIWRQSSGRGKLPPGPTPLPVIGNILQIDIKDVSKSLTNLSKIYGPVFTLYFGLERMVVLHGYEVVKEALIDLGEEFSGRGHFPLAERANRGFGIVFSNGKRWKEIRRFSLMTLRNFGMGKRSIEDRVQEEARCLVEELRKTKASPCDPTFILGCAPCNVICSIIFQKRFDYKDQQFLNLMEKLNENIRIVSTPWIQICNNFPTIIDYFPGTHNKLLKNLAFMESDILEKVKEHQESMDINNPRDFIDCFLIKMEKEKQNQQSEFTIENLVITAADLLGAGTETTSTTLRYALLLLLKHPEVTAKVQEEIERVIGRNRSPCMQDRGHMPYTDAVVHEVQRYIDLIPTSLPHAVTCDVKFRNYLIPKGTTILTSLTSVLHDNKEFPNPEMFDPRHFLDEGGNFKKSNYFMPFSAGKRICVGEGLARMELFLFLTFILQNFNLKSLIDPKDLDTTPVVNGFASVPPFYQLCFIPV
Sequence of Cytochrome P450 3A4 (Homo sapiens) (P08684 whole entry, looked up): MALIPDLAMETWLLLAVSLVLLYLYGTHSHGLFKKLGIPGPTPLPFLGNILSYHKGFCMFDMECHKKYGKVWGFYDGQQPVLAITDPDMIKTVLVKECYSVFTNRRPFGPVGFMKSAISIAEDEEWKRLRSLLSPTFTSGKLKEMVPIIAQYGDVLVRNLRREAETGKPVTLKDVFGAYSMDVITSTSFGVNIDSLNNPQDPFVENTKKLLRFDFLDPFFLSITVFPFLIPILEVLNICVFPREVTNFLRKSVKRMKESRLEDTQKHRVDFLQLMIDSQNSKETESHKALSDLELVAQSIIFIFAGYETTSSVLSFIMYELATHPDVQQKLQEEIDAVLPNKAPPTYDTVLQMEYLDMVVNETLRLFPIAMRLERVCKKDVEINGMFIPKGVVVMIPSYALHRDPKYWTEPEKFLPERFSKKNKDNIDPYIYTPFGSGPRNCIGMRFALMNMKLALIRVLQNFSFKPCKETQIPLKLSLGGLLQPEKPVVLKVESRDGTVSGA

As for `CC(C)(C)N(NC(=O)c1ccc(Cl)cc1)C(=O)c1ccccc1`, the Potency result in assay [1], in assay [2], in [4], in [5], in assay [6] and in [7] was “inactive” throughout. Also, the Potency entry in [11] was “inactive”. Also, the Potency in [3] was 12.1 µM (active); in assay [8] it was 4.45 µM (active); in assay [9], 11.2 µM (active); in [10], 39.7 µM (active); in assay [12], 7.92 µM (active).

Regarding `O=C(NCNC(=O)NC1C(=O)NC(=O)N1CO)NC1C(=O)NC(=O)N1CO` (stereo unspecified), the Potency result in [2], in [3] and in [11] was “inactive” throughout.

Consider `O=C1c2ccccc2C(=O)N1SC(Cl)(Cl)Cl`, for which the Potency was 39.8 µM (active) and 17.2 µM (active) in [13]; 24.3 µM (active) in assay [3]; 6.03 µM (active) in [14]; 78.5 µM (active) and 20 µM (active) in assay [8]; 24.8 µM (active) and 11.2 µM (active) in assay [9]; 24.8 µM (active) and 22.4 µM (active) in assay [10]. Also, the Potency in [11] was 24.2 µM (active) and 38.9 µM (active). The Potency result in [2], in assay [15], in assay [4], in assay [5], in assay [6] and in assay [7] was “inactive” in each case. The Potency entry in assay [12] is “inactive”.

For the molecule `Clc1ccccc1`, the Potency in [13] is 26.9 µM (active); in assay [16] it was 9.55 µM (active); in assay [14], 24 µM (active). In addition, the Potency entry in assay [2], in assay [15], in [4], in [5], in assay [6] and in assay [7] was “inactive” each time. For the same molecule, the Potency entry in [8], in [9], in assay [10], in [11] and in [12] was “inactive” throughout.

Take `C=CCOC(=O)C(C)(C)OC(=O)c1cc(-n2c(=O)cc(C(F)(F)F)n(C)c2=O)ccc1Cl`: the Potency entry in assay [13], in assay [2], in assay [15], in [4], in [5] and in assay [6] was “inactive” in each case. Moreover, in assay [11], the Potency entry is “inactive”. For the same molecule, the Potency in assay [14] was 4.24 µM (active); in [7], 27.7 µM (active); in assay [8] it was 49.3 µM (active); in [9] it was 15.6 µM (active); in assay [12], 0.553 µM (active).

For the molecule `COc1cc(CC(C)N)c(OC)cc1Br` (stereo unspecified), the Potency result in [1], in assay [16], in [2], in assay [3], in [15] and in [4] was “inactive” in each case. Also, the Potency entry in [5], in assay [6], in assay [8], in [9] and in assay [11] was “inactive” each time. In addition, the Potency is 26 µM (active) in assay [7] and 5.2 µM (active) in [10].

With `CC(C)(C#N)C(C)(C)C#N`, the Potency result in assay [13], in assay [2], in assay [3], in assay [14], in [15] and in assay [4] was “inactive” each time. In addition, the Potency entry in [5], in assay [6], in assay [7], in assay [8], in [9] and in assay [11] was “inactive” throughout. Besides, the Potency entry in [12] is “inactive”.

As for `N#CC1(N=NC2(C#N)CCCCC2)CCCCC1`, the Potency result in [13], in assay [16], in [2], in [15], in [4] and in assay [5] was “inactive” throughout. For the same molecule, the Potency entry in assay [6] and in [10] was “inactive” in each case. Also, the Potency is 5.03 µM (active) in [8], 11.2 µM (active) in [9], 38.9 µM (active) in assay [11] and 11.2 µM (active) in assay [12].

On to `CC(C)(C)c1ccc(CCOc2ncnc3ccccc23)cc1`, for which the Potency entry in assay [13], in assay [2], in assay [14], in assay [15], in assay [4] and in assay [5] was “inactive” throughout. The Potency result in assay [6], in assay [8], in assay [9], in assay [10], in [11] and in assay [12] was “inactive” each time. For the same molecule, the Potency in [7] is 71 µM (active).
